Screens (PubChem)
aSyn UTR inh – MLPCN primary screen, SNCA 5' untranslated region; alpha-synuclein 5'UTR reporter, inhibitor activity; inhibition, % (tested at 7.5 µM); 0.82% of 300,000 active; AID 1813; in the data active = inhibition above about 60%;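 note: H4 neuroglioblastoma cells stably carrying SNCA 5'UTR luciferase fusion; 0% = DMSO wells and 100% = positive control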
KLF5 inh – suppresses KLF5 promoter-driven expression; inhibition, % at 5 µM; 0.23% of 290,000 active; DLD-1 KLF5 promoter-luciferase reporter, luminescence; AID 1700;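 active = inhibition above a per-plate limit of that plate's mean compound inhibition plus 3 SD, cut at about 60% in these data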;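 note: 0% = DMSO wells and 100% = LY294002 at 200 µM; higher means less KLF5 promoter-driven luciferase light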
APP transl inh – APP translation inhibition | SH-SY5Y APP 5'UTR-luciferase reporter, luminescence | inhibition, % at 2 µM | 0.82% of 190,000 active;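 active = inhibition above a set limit, derived from the sample mean plus 3 SD, cut at about 45% in these data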
IEC-6 tox – IEC-6 cytotoxicity, counter-screen for KLF5 inhibitors | luminescence viability | inhibition, % at 5 µM | 0.78% of 290,000 active | AID 1825;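 note: 0% = plate median of test compound wells and 100% = cytotoxic reference compound wells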
Ba/F3 V617F tox – reduce viability of Ba/F3 cells dependent on JAK2V617F | Ba/F3 EpoR-JAK2V617F viability, ATP luminescence | inhibition, % at 5.6 µM | 1.1% of 220,000 active | AID 1446;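 active = inhibition above the campaign mean plus 3 SD over all tested compounds, cut at about 24% in these data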;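 note: cytokine-independent growth of Ba/F3 cells driven by EpoR plus mutant JAK2; 0% = DMSO-treated cells and 100% = JAK inhibitor I control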
BaF3 parental – parental Ba/F3 viability inhibition as JAK2V617F counter-screen; CellTiter-Glo ATP luminescence; 1.1% of 220,000 active; inhibition, % at 5.6 µM; AID 1486;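 active = inhibition above a per-campaign cutoff, the mean inhibition of all tested compounds plus 3 SD, cut at about 27% in these data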;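 note: 0% = DMSO wells and 100% = JAK Inhibitor I control wells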
IEC-6 tox confirm – confirmation of cytotoxic compounds in rat IEC-6 intestinal epithelial cells; shares compounds with IEC-6 tox; IEC-6 rat intestinal epithelial viability, luminescence; inhibition, % at 5 µM; 63% of 1,900 active; AID 1907;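 note: 0% = vehicle and 100% = reference cytotoxic drug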
An asterisk follows results filed as active; i = inactive; nt = no result shown. Rows were chosen to be rich in hits. Some 2.1% of all compounds tested hit in one or more screens of this group. Cut-off read from the data, not from the text of the source, unless noted: active = inhibition above about 22%; inactive = the rest.

SMILES | aSyn UTR inh | KLF5 inh | APP transl inh | IEC-6 tox | Ba/F3 V617F tox | BaF3 parental | IEC-6 tox confirm
O=C1c2ccccc2S(=O)(=O)c2cc(N3CCN(c4ccccc4)CC3)ccc21 | -19 | nt | nt | nt | nt | nt | nt
CCOC(=O)C1=C(C)NC(SC)=C(C#N)C1CC(C)C (configuration not stated) | 13 | 52 | nt | 70* | 85* | 81* | 56*
COc1ccc(-c2cc(C(=O)N/N=C(\C)c3cccnc3)c3cc(C)ccc3n2)cc1OC | -14 | -9 | nt | 34* | nt | nt | 19
CCCCNC(=O)CC(C(=O)N1CCc2ccccc21)n1ccnc1 (configuration not stated) | 5 | -17 | 14 | 0 | -4 | 0 | nt
CCOC(=O)C1(CCCc2ccccc2)CCN(C(=O)c2cc(C)nn2CC)CC1 | -23 | -3 | nt | 4 | nt | nt | nt
CCCN(CCC)CCCNC(=O)c1cc2c(=O)n(CC)c3ccccc3c2s1 | -300 | 0 | nt | 22* | nt | nt | 19
CC(Oc1ccc(Cl)cc1)C(=O)N/N=C/c1ccsc1 (configuration not stated) | 9 | 5 | 11 | -7 | -2 | 3 | nt
CCOC(=O)c1c(C)[nH]c(C(=O)N/N=C/c2ccc(OC)c(OC)c2)c1C | -9 | 36 | nt | 62* | nt | nt | 49*
CCCCC(=O)Nc1ccc(C(=O)OC2CCCCC2)cc1 | -11 | -30 | -13 | 24* | 3 | 10 | 18
Cc1ccc(-n2ncc3c2CCCC3NC(=O)c2ccoc2)cc1C (configuration not stated) | 10 | -26 | nt | -7 | nt | nt | nt
Cc1ccc(C(=O)N/N=C\C=C\c2ccc(Br)cc2)cn1 | -14 | -14 | -15 | 2 | 2 | 5 | nt
Nc1nn(-c2ccccc2)c(N)c1N=Nc1cccc(F)c1 | -57 | -36 | nt | 77* | 84* | 80* | 59*
Cc1ccccc1OCCN1C(=O)C(=O)c2cccc(C)c21 | -16 | -23 | nt | 10 | 2 | 9 | nt
O=c1oc2ccccc2c(Nc2cccc3cccnc23)c1[N+](=O)[O-] | -19 | -7 | -16 | 61* | 2 | 6 | -6
Cc1nc(-c2cc(-c3nc(-c4cc(C(F)(F)F)cc(C(F)(F)F)c4)no3)no2)cs1 | 9 | -20 | nt | -1 | -5 | -1 | nt
Cc1ccc(Nc2nc(-c3sc(C)nc3C)cs2)cc1 | 6 | 37 | nt | 75* | nt | nt | 52*
Cc1ccc(-c2nc(C(Cl)Cl)c3ccccc3n2)cc1 | 93* | 16 | nt | 87* | 8 | 4 | 99*
C/C(=N\NC(=O)CN1CCCCC1)c1ccccc1O | 46 | -10 | nt | 42* | nt | nt | 19
O=[N+]([O-])c1cccc(N/N=C/c2cc([N+](=O)[O-])ccc2O)c1 | -70 | -26 | -8 | 2 | 1 | 3 | nt
CC(NCC(O)COc1ccc2ccccc2c1)c1ccccc1 (configuration not stated) | 59 | 8 | nt | 53* | nt | nt | 9
Cc1cc(Br)ccc1N=C1NC(=O)CS1 | 8 | -22 | nt | 7 | nt | nt | nt
COC(=O)C1N[C@@H]([C@@H](NC(=O)COc2ccccc2)C(=O)NCc2ccc(OC)cc2)SC1(C)C (some centres not stated) | 8 | nt | nt | nt | nt | nt | nt
Cc1c([N+](=O)[O-])cnc(Sc2ccccc2)c1[N+](=O)[O-] | -8 | nt | nt | nt | nt | nt | nt
CC(C)n1cc(/C=N/Nc2ccc(C(=O)O)cc2)c2ccccc21 | -79 | 45 | nt | 35* | nt | nt | 55*
Cc1cccc(OCCN2C(=O)C(=O)c3cc(C)ccc32)c1 | -50 | -26 | 93* | 79* | 86* | 84* | 56*
SMILES | aSyn UTR inh | KLF5 inh | APP transl inh | IEC-6 tox | Ba/F3 V617F tox | BaF3 parental | IEC-6 tox confirm
COc1cccc(N2CCN(c3ccc4nnc(CCC(=O)Nc5ccccn5)n4n3)CC2)c1 | -7 | -35 | nt | 0 | nt | nt | nt
CCc1nc2ccc(C(=O)NCc3ccco3)cc2nc1CC | 0 | -14 | -5 | 8 | 3 | 2 | nt
CS(=O)(=O)c1ncc(Cl)c(C(=O)Nc2ccc(OC(F)F)cc2)n1 | -49 | -6 | nt | 99* | nt | nt | 29*
CC(C)NC(=O)NC(=O)COc1cccc2c1OC(C)(C)C2 | 15 | -14 | -5 | 0 | 0 | 3 | nt
COc1c(Br)cc(Br)cc1/C=N/NC(=O)c1cccnc1 | -6 | -9 | nt | 13 | nt | nt | nt
COc1ccccc1NC(=O)c1ccc(NC(=O)Cc2n[nH]c(=O)c3ccccc23)cc1 | 54 | -5 | nt | 25* | 6 | -7 | 17
Nc1nc(-c2ccccn2)nc(N)c1Cc1ccc(Cl)cc1Cl | 30 | -6 | 21 | 2 | 0 | 4 | nt
O=C(c1ccc(F)cc1)N1CCN(S(=O)(=O)c2ccc(Br)cc2)CC1 | 8 | -36 | nt | 7 | nt | nt | nt
Cc1ccc(NC(=O)c2cc(S(=O)(=O)N3CCOCC3)cs2)cc1 | -20 | -9 | nt | 97* | nt | nt | 4
O=C(N/N=C/c1ccccc1)c1ccco1 | -107 | -109 | nt | 3 | -1 | 1 | nt
C=CCn1c(O)c(N=NC(=S)Nc2ccccc2F)c2cc(S(=O)(=O)N3CCOCC3)ccc21 | 78* | 44 | 24 | 30* | 11 | 18 | 17
O=C(C1CCN(S(=O)(=O)c2cnc[nH]2)CC1)N1CCN(c2ccc([N+](=O)[O-])cc2)CC1 | -6 | -3 | nt | -8 | nt | nt | nt
O=C(Nc1ccccc1)Nc1cc(Cl)cc(Cl)c1 | -21 | -24 | 4 | 6 | -4 | 3 | nt
CC1(C)Cc2c(sc3ncnc(NNC(=S)NCc4ccccc4)c23)CO1 | 87* | 61 | 56* | 76* | 73* | 80* | 16
CN1CCN(CCNC(=O)Cn2c(=O)c3cccn3c3ccc(F)cc32)CC1 | -4 | -18 | nt | -9 | nt | nt | nt
Cc1onc(-c2c(Cl)cccc2Cl)c1C(=O)Nc1nccs1 | -15 | 5 | nt | -1 | nt | nt | nt
COc1ccc(Nc2nc(-c3sc(C)nc3C)cs2)cc1 | 39 | 44 | nt | 76* | nt | nt | 56*
NNC(=O)c1[nH]c(-c2ccccc2)cc1-c1ccccc1 | 18 | -40 | nt | 28* | nt | nt | -3
O=C(Nc1ccccc1N1CCN(C(=O)c2ccc(Cl)cc2)CC1)c1ccc([N+](=O)[O-])o1 | -30 | -31 | nt | 33* | nt | nt | 12
CCc1nnc(NC(=O)c2ccc(S(=O)(=O)N(CC)Cc3ccccc3)cc2)o1 | 9 | 23 | 15 | 26* | 0 | 6 | 2
CCO[C@H]1OC(C(=O)NCc2nc3ccccc3[nH]2)=C[C@@H](c2ccc(Br)cc2)[C@@H]1CCCO | -4 | nt | nt | nt | nt | nt | nt
CC(=O)/C(C#N)=C1\NC(=O)C(Cc2ccccc2)S1 (configuration not stated) | -20 | 10 | 5 | 76* | -1 | 2 | 51*
COC(=O)c1ccccc1NC(=O)CNc1cc(Cl)ccc1N1CCOCC1 | 19 | -8 | -6 | 10 | 3 | 10 | nt
Cc1ccc2nc(Nc3ccc(C)c(C)c3)c3nncn3c2c1 | -46 | -33 | nt | -2 | nt | nt | nt
O=[N+]([O-])c1ccc(-n2nnnc2-c2ccccc2)c([N+](=O)[O-])c1 | -2 | -37 | -4 | 32* | 69* | 30* | 5
